About 520 (0.26%) of roughly 200,000 compounds were called active. This excerpt belongs to a sample that is enriched for actives. A number with no mark means an inactive call.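 The calls were made as follows: active = tissue-nonspecific alkaline phosphatase inhibition above about 50% at 20 µM in the single-dose screen (limit read from the data); inactive = the rest.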

For 32 compounds, inhibition results are on record in PubChem BioAssay AID1012 (Sanford-Burnham Center for Chemical Genomics, 2008).

The target in the assay is Alkaline phosphatase, tissue-nonspecific isozyme (Homo sapiens) (UniProt P05186). Description: blockers of alkaline phosphatase TNAP activity – biochemical, luminescent, no phosphate acceptor, uHTS, primary screen (AID 1012).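 Also: 0% = DMSO negative control and 100% = EDTA positive control.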 The note with it: purified TNAP, CDP-star luminescence, 30 min; at 20 µM; active compounds read high.
Alkaline phosphatase, tissue-nonspecific isozyme (Homo sapiens), sequence (P05186 whole entry, looked up): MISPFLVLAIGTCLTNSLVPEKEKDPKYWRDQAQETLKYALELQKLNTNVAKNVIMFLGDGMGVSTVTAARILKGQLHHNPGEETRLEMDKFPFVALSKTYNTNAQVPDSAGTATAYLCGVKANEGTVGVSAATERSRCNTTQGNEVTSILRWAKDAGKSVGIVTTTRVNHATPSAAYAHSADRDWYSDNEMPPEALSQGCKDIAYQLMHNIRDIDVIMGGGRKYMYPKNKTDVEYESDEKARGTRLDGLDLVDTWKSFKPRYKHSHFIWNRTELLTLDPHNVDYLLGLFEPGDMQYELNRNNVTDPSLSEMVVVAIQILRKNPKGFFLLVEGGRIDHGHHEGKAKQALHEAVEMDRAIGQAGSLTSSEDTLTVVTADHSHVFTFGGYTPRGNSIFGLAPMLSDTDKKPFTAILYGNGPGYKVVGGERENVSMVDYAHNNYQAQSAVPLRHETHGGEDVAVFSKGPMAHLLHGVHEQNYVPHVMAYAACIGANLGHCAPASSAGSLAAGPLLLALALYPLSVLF
The inhibition is the relative decrease from the control value, in per cent. Take `Cc1ccccc1CC1(CO)CCCN(C(=O)c2cc(-c3ccccc3)no2)C1` (configuration not stated): the inhibition was -4.5%.
Next, `CC(C)(C)OC(=O)N1CCC(NC(=O)c2[nH]cnc2C(=O)N[C@@H](Cc2ccccc2)C(=O)OCc2ccccc2)CC1`: -3.5%; `NNC(=O)c1ccc(Cl)cc1Cl`: -3.9%.
`Cc1ccc(NC(=O)c2sccc2C)cc1[N+](=O)[O-]`: the inhibition was -4.3%.
For the compound `O=C(NCCc1ccccc1)C1CCC(Cn2c(=O)c3ccccc3n(Cc3cccnc3)c2=O)CC1` (configuration not stated), the inhibition was -0.3%.
On to `O=C(OCc1nc2ccccc2[nH]1)C1CCCCC1`, for which the inhibition is -36%.
Regarding `CC(=O)NC(Cc1ccccc1)C(=O)NC1CCN(c2ncccc2[N+](=O)[O-])CC1` (configuration not stated), the inhibition is -1.2%.
Take `COc1ccc(-c2[nH]ncc2CN(C)Cc2c(C)n[nH]c2C)c(OC)c1`: the inhibition was -8.9%.
To `O=C(NC(=S)Nc1ccc(S(=O)(=O)Nc2ncccn2)cc1)c1cccc(Br)c1` belongs 5.9%; to `C=CCNC(=O)COC(=O)CNC(=O)c1cc(Cl)cc([N+](=O)[O-])c1`, 6.8%.
For `O=C(c1ccc(OC2CCN(Cc3ccccn3)CC2)cc1)N1CCCCCC1`, the inhibition was -6%.
For the compound `CCN1CCN(c2ccc(NC(=O)c3cnccn3)cc2)CC1`, the inhibition was -10.4%.
Consider `COCCn1c(N)c(N(Cc2ccccc2)C(=O)C2CCCCC2)c(=O)[nH]c1=O`, for which the inhibition is -0.9%.
On to `CC(C)Oc1ccc(CC(=O)NNC(=S)Nc2ccc(Br)cc2)cc1`, for which the inhibition was -117%.
Consider `CC1CCC(NC(=O)C2c3ccccc3C(=O)N2Cc2ccc3c(c2)OCO3)CC1` (configuration not stated), for which the inhibition was -16.3%.
Consider `Cc1cs/c(=N\N=C\c2ccc(O)cc2)n1Cc1ccco1`, for which the inhibition was -18.1%.
To `C=CCN(Cc1nc(-c2cc(OC)c3c(c2)OCO3)oc1C)C1CCS(=O)(=O)C1` (configuration not stated) belongs -9.3%; to `CC(=O)N1C(C)c2ccccc2C(C)(C)CC12CCCCC2` (configuration not stated), 2.5%; to `CCOC(=O)C1=C(C)NC(=S)NC1c1cccs1` (configuration not stated), -12.7%.
To `O=C(O)C1C2C=CC(O2)C1C(=O)NCCc1cccc(Cl)c1` (configuration not stated) belongs -9.5%.
To `CN(C)C(CNC(=O)c1ccc(S(=O)(=O)NCc2ccco2)cc1)c1ccccc1` (configuration not stated) belongs 7.7%.
On to `O=C(NNC(=S)NC1CCCCC1)c1ccccc1Cl`, for which the inhibition is -122%.
Consider `CCc1[nH]nc(C(=O)N2CCCC(CNS(=O)(=O)c3cccs3)C2)c1C` (configuration not stated), for which the inhibition was 61.5% (active).
`O=C(Nc1nnc(Cc2ccccc2)s1)c1cnccn1`: the inhibition was -2.7%.
As for `Cc1ccc(NC(=O)C2CCCN(S(=O)(=O)c3c(C)noc3C)C2)c(C)c1` (configuration not stated), the inhibition is -3.2%.
For `c1nnc2c3c4c(sc3ncn12)CCC4`, the inhibition was -10.6%.
Turning to `COc1ccc(NS(=O)(=O)c2cc(NC(=O)/C=C/c3cc(OC)c(OC)c(OC)c3)ccc2N2CCCCC2)cc1`, the inhibition is -3.9%.
Consider `O=C(CSc1nnc(C2CC2)n1Cc1ccccc1)Nc1cccnc1Cl`, for which the inhibition is -1.5%.
To `CN(C)C(=O)c1nc2ccc(Cl)cn2c1CN1CCN(c2ncccn2)CC1` belongs -12.2%; to `COc1ccc(N2CCN(c3ccc([N+](=O)[O-])nc3)CC2)cc1`, -7.2%.
Consider `COCCNC(=O)c1ccccc1NS(=O)(=O)c1ccc(C)c([N+](=O)[O-])c1`, for which the inhibition is -7.3%.
Turning to `C=CCn1c(CCNC(=O)c2cccs2)n[nH]c1=S`, the inhibition was -3.9%.
